The values below come from the supplement of paper PMC6555819.

The assay relates to VDR:RXRa (NR concentration 270 nM, RXRa partner concentration 90 nM). Description: PBM binding z-score (relative to random genomic background probes); higher = stronger binding; sequences stand for … in GC…GCGATTGACAGCGTAGAATGAAGG
How it is done: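 Protein-binding microarray (Agilent 4x180K custom design, double-stranded 60-nt probes: 5' GC cap, 34-nt variable region, 24-nt constant primer region; full probe sequence given). Purified or IVT nuclear receptor:RXRα heterodimers (3:1 NR:RXRα, mostly 270:90 nM) or homodimers were incubated for 1 h in PBS with 2% milk and no ligand, then detected with Alexa488 antibodies. Fluorescence from o1-orientation probes (~5 replicates averaged) was converted to z-scores against 500 random hg19 background probes. Variable regions are seed direct-repeat (DR0–DR5) sites, all their single-nucleotide variants and half-site ablations.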
For CAAACTAGGTCAAAGGTCAAAATCGAGCCAACCA, the PBM binding z-score was found to be 6.43. Next, CGAACTAGGTCACCAGGAAAGTGAAGAGGTTGGA: 1.66. For the sequence CGAACTAGGTCAAAGGACAGTAAAAGGCGACGTA, the PBM binding z-score was 1.55.

Sequence CTAACTAGGTCACAGAGGTCAAAGTCCGTGCGTA had a PBM binding z-score of 8.06. Next, AGTCAAAGTTGATCTAGGTAACGTAAGATATGCT: 0.0495; CGAACTAGGTCATAGGACAGTGAAAGGCGACGTA: 1.47. On to CGAACTATGTCAAGGACAGTGAATCTCCGCACGC, for which the PBM binding z-score was -0.248. To CCGAGTAGGTTACGAGGGGGCATTAAGTGCGAAT belongs 5.39; to CCTACTGGGCCATCAGGTGATTGATATCAACGTT, -0.317.

The sequence CAAACTAGGTCACAGAGGTCGAAGTCCGTGCGTA yielded a PBM binding z-score of 6.75. To CCGCGTAGGTTACGAGGGGGCATTCAGTGCGAAT belongs 5.31; to ATATGTAGGTTACCGGGTCATTCAGTTTGCGCAT, 5.56; to GCTGCTAGGTCAACTGATGGTCAGCTAAAGCTCG, 1.47. Next, ATATGTAGGTTACATCCGAGTCATTCAGGCTATG: 0.386; CGGACTAGGTCACCAGGACAGTGAAGAGGTTGGA: 1.54. Take TTACGAAGGTGAAAGGTCGTTGATGCACGCCTTG: the PBM binding z-score was determined as 3.25. Sequence CGAACTAGGTCACCAGCACAGTGAAGAGGTTGGA had a PBM binding z-score of 1.89. In turn, TAGCCTAGGTCATTCAGGGGGCAGTATAGAAAGC returned a PBM binding z-score of 4.82. Sequence ATATGTAGGTTAGGCTCATTCAGAAAGTAGGGAA returned a PBM binding z-score of -0.124. With ATATGTAGGTTAGGGTCACTCAGAAAGTAGGGAA, the PBM binding z-score came out at 3.98.

The sequence CGTCCAAGGTCAATGCGAGGTCAGTGAAAGCATT gave a PBM binding z-score of 6.22. Turning to AAATGTAGGTTAAGGGTCATTCAGGTTGGTTCGC, the PBM binding z-score was 5.82. To CTATGTAGGTTAAGGGGGTCATCCAGTTTGAAAG belongs 7.32; to CCTTACCGGTCAAGGTTATAGCACGGGTGGTACG, 0.829. To CAAACTAGGTCACAGAGGACAAAGTCCGTGCGTA belongs 6.52; to CTCGAAAGGTCGGTTGAGGTGAGTAAACGGATAA, 2.11. Next, AGTCAAAGTTCATCTGGGTAACGTAAGATATGCT: 4.96; CCGAGTAGGTTACGAGGGGGCATTCGGTGCGAAT: 5.48; CGAACTAGTTCAAAGGACAGTGAAAGGCGACGTA: 0.0501. Turning to CCTGCTAGTTCAATGGTCAGCTAAAGCAGCTCGC, the PBM binding z-score worked out at 0.426. To ATATTTAGGTTAGGGTCATTCAGAAAGTAGGGAA belongs 4.6.

Sequence TCGAGTAGGTTACGGGGGCATTAAGGGATGAAGA registered a PBM binding z-score of 3.4. Next, CCTACTGGGCCAATAAGGTCATTGATGCCGATAA: 5.29; CCTTACGGGTCACTTACAGGTTATAGCATTTGGA: 3.6. Next, CTTAGTTGGTCAGGAGGTCACACACCGGATATGA: 3.78; CCTGCTAGGTCAATGGTCAGCTAAAGCAGCTCGC: 1.02. Next, ATATGTAGGTTAGGGTTATTCAGAAAGTAGGGAA: 1.94. For the sequence CCTACTGGGCCAAAGGCCATTGATTCCAATGCTC, the PBM binding z-score was -0.327. Sequence CCGAGTAGGTTACGTGGGGGCATTCAGTGCGAAT gave a PBM binding z-score of 5.48.

The sequence CGAAGTAGGTCAAAGGACAGTGAAAGGCGACGTA returned a PBM binding z-score of 1.9.
